GLP-1R agonist = GLP-1 receptor (human) agonism | HEK293 GLP-1R CRE-luciferase, luminescence, 4-6 h; cells express a hypersensitive GLP-1R form | Potency, µM (doses to about 45.6 µM), inactives show at the highest dose activation, actives largely listed as activators | 0.007% of 380,000 active | P43220; further: % of control where 0% means no effect
Target sequence (P43220 whole entry, looked up): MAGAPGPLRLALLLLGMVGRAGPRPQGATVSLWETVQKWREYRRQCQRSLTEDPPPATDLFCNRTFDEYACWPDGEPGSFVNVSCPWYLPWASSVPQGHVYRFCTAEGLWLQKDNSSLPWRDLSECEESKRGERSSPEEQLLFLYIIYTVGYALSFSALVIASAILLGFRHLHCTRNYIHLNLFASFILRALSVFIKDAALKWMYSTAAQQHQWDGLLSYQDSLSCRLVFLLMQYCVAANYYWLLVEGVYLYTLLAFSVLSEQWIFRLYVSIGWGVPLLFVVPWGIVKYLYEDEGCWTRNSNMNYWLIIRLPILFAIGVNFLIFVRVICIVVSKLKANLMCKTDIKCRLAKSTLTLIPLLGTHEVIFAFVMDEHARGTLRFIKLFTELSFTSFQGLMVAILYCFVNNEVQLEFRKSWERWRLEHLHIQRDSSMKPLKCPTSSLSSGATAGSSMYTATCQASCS
RORgamma inh = blocks mouse ROR gamma transcriptional activity; Potency, µM (top dose mostly 53.6 µM), for the others: at the top dose activity change, negative = inhibition, most hits filed as inhibitors; Drosophila S2 Gal4-RORgamma UAS-luciferase reporter, 20 h; P51450; 5.4% of 310,000 active; further: on the % scale 0 is the no-effect control and ±100 the full control effect; nearly all actives have a fitted effect of over 60% in size
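Compounds are pin-transferred onto Drosophila Schneider cells expressing a copper-inducible Gal4–ROR gamma transactivation domain fusion. After 1 hr, copper sulfate is added to 700 uM final; luciferase is read 20 hr later.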
GLP1R inv ag = acts as inverse agonist at human GLP-1 receptor. P43220. AID 624417. 1.6% of 410,000 active. HEK293 GLP-1R CRE-luciferase, luminescence, 24 h; GLP-1R form is constitutively active. Potency, µM (highest dose often 38.3 µM), for inactives: at the top dose activity change, negative = inhibition, usual class: inhibitors; further: on the % scale 0 is the no-effect control and ±100 the full control effect; nearly all actives have a fitted effect of over 55% in size
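Luminescence readout: a drop in cAMP-driven luciferase signal flags inverse agonism at a constitutively active GLP-1R stably expressed in HEK293. Compound exposure lasted 24 hr at 37 deg C, 5% CO2.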
GLP1R cytotox = cytotoxicity counter-screen for GLP-1 receptor inverse agonists | HEK293 cAMP-luciferase reporter cells, luminescence, 24 h | 0.13% of 410,000 active | Potency, µM (titrated, usually from 38.3 µM), inactives show top-dose activity change, negative = inhibition, most hits filed as inhibitors;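 further: loss of luciferase light is scored as toxicity; on the % scale 0 is the no-effect control and ±100 the full control effect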
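Seeding density was 200 cells/uL; after overnight-length (12 h) culture, 23 nL compounds went on for 24 h at 37 °C. Readout used a luciferase detection reagent, luminescence taken after 12 min at room temperature.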
VP16 counter = counter-screen for ROR gamma inhibitors: Gal4-VP16 reporter; Potency, µM (titrated, usually from 53.6 µM), without a hit: at the top dose activity, negative = inhibition, most hits filed as inhibitors; 3.5% of 310,000 active; Drosophila S2 Gal4-VP16 UAS-luciferase, luminescence, 20 h;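 further: Gal4-VP16 expression switched on by copper sulfate through the metallothionein promoter; on the % scale 0 is the no-effect control and ±100 the full control effect; nearly all actives have a fitted effect of over 50% in size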
Starred values were filed as active, the others as inactive; ? = inconclusive; · = no result shown; [ ] = dose if it differs, or a comment. Rows were chosen to be rich in hits. Some 5.9% of all compounds tested hit in one or more screens of this group. The call rests on the fitted dose curve; in most records, active means well fitted curve in the direction sought with a large enough effect; inconclusive means small, poorly fitted or top-dose-only effect, or another doubt; inactive means no such curve, though single readings can be large; an effect the other way counts as inactive or inconclusive. Potency means the concentration at half of the fitted maximal effect.

SMILES	GLP-1R agonist	RORgamma inh	GLP1R inv ag	GLP1R cytotox	VP16 counter
Cc1cccc(N(C)S(=O)(=O)c2c(C(=O)N3CCCCCC3)c(C)n(C)c2C)c1	·	·	-27.0%	-0.3%	·
O=C(NCc1ccc(Cl)cc1)C(=O)Nc1nccs1	3.1%	-12.5%	12.5%	2.0%	-13.2%
Cc1nnc(SCc2cnc(-c3ccc(C(C)C)cc3)s2)n1C	2.2%	10µM*	0.0%	2.9%	11.2µM*
CC(/C=N/n1c(-c2ccco2)n[nH]c1=S)=C\c1ccccc1	-16.5%	?	-4.5%	-17.8%	-69.8%
CSC(=S)N/N=C/c1ccc(Br)cc1	-6.0%	0.316µM*	?	11.2µM*	1.78µM*
CCCN(CCC)S(=O)(=O)c1ccc(C(=O)Nc2nnc(CSC)o2)cc1	-7.2%	0.891µM*	-16.7%	-13.7%	1.26µM*
O=C(NNc1c2ccccc2nc2ccccc12)c1ccccc1O	12.3%	17.8%	?	?	-25.2%
COc1cccc(OC)c1OCCCCc1c(C)n[nH]c1C	-5.2%	24.4%	-0.7%	3.5%	-6.1%
Cc1ccc2c(c1)CC(C)N2S(=O)(=O)c1nnc(NC(=O)c2ccccc2F)s1 (stereo not given)	·	·	?	-10.1%	·
O=C(Nc1ccc(N2CCN(C(=O)c3cccs3)CC2)cc1)c1ccc([N+](=O)[O-])o1	·	12.6µM*	·	·	?
COc1ccc2c(OC)cc(=O)n(C)c2c1	0.3%	-13.4%	40.5%	-11.9%	-18.7%
CCN1CCCC1CNC(=O)c1cc(N)ccc1OC (stereo not given)	4.5%	·	-20.4%	-5.3%	·
O=C(CCN1C(=O)c2ccccc2C1=O)Nc1cccc(O)c1	-1.0%	-9.0%	5.4%	-3.9%	0.4%
O=C(CCc1ccccc1)Nc1ccccc1C(=O)NCc1ccco1	1.3%	?	?	4.5%	3.8%
COc1cc([N+](=O)[O-])cc(/C=N/NC(=O)C(O)(c2ccccc2)c2ccccc2)c1O	13.6%	0.355µM*	?	-27.4%	0.891µM*
CC(=O)N(C)c1ccc(N=Cc2c(O)ccc3ccccc23)cc1	12.5%	11.2µM*	3.2%	-22.9%	?
COC(=O)NNC(=O)c1ccc(C(C)(C)C)cc1	3.0%	13.3%	25.1%	14.6%	-9.7%
CCOc1ccc(NC(=O)C(=O)NCc2ccco2)cc1	·	·	5.0%	4.5%	·
COc1cccc(CNc2nc3ccccc3n2C)c1O	3.8%	-29.2%	-29.3%	6.5%	5.7%
Cc1ccc(-c2nnc(NC(=O)C3=COCCO3)o2)c(C)c1	2.4%	·	24.4%	-7.3%	·
Nc1nc(Sc2ccc([N+](=O)[O-])cc2[N+](=O)[O-])n[nH]1	1.7%	-24.9%	6.2%	-6.4%	6.4%
O=C(O)CSCC(=O)Nc1ccc(C2CCCCC2)cc1	-6.7%	2.24µM*	?	22.0%	3.16µM*
Cc1sc(NC(=O)c2ccco2)c(C(c2ccccc2)N2CCC(C)CC2)c1C (stereo not given)	-0.2%	19.1%	6.31µM*	-11.8%	22.4%
COc1ccc(N2CCN(C(c3ccccc3)c3nnc(-c4ccccc4Cl)o3)CC2)cc1 (stereo not given)	·	·	?	0.0%	·
O=C(N/N=C\c1ccc(Cl)s1)c1ccc(Cn2cccn2)o1	0.4%	10µM*	2.6%	7.8%	-97.9%
SMILES	GLP-1R agonist	RORgamma inh	GLP1R inv ag	GLP1R cytotox	VP16 counter
Cc1ccc(S(=O)(=O)N(C)C)cc1NC(=S)NCCc1ccccn1	-3.3%	-0.4%	4.4%	5.7%	-12.3%
COc1ccc(S(=O)(=O)N2CCN(c3ccccc3OC)CC2)cc1-c1noc(C)n1	·	·	2.6%	-2.8%	·
Cc1ccccc1OCC(=O)Nc1ccccc1-c1ccccc1NC(=O)COc1ccccc1C	-10.6%	?	?	10.7%	-15.9%
Cc1ccc(CS(=O)(=O)c2ncc(Cl)c(C(=O)Nc3ccc(OC(F)F)cc3)n2)cc1	-5.1%	-95.8%	?	-3.2%	?
CC(C)[C@@H](CC(=O)N[C@@H]1CCNC[C@H]1C(=O)N[C@H](CC(=O)N[C@@H](CCC(=O)O)CC(=O)O)Cc1c[nH]c2ccccc12)NC(=O)C[C@H](CO)NC(=O)[C@@H]1CNCC[C@H]1N	·	-1.4%	·	·	3.6%
Cc1cccc(/C=N/NC(=O)C(C)Nc2cccc3ccccc23)n1 (stereo not given)	-0.4%	?	-10.0%	3.5%	?
CN(CCOc1cccc(C(F)(F)F)c1)Cc1ccccc1	4.5%	13.5%	10µM*	?	-2.5%
CCOc1cc(C#N)c(-n2nnc3c(sc4nc(C)cc(C)c43)c2=O)cc1OCC	7.0%	·	-0.7%	3.5%	·
Cc1ccc(C(C[N+](=O)[O-])Sc2ccc(N)cc2)cc1 (stereo not given)	1.2%	11.2µM*	?	?	5.62µM*
COc1ccc(NC(=O)C(=O)N2N=C(C(C)C)CC2(O)C(F)(F)F)cc1 (stereo not given)	-0.9%	7.94µM*	2.8%	0.1%	?
COc1ccc(-n2c(-c3ccc(Cl)cc3)c[n+]3c2CCc2ccccc2-3)cc1	3.9%	?	-13.5%	-13.8%	12.6µM*
CCC(Cc1ccccc1)NC(=O)c1ccc2nc(N3CCC(C)CC3)sc2c1 (stereo not given)	·	·	-4.8%	-3.1%	·
CC(=O)N/C(N)=N/c1nc2cc([N+](=O)[O-])ccc2o1	14.1%	-31.3%	16.7%	0.0%	15.4%
C/C(=N\NC(=S)NC(C)C)c1ccc2c(c1)OCCO2	7.5%	2µM*	10µM*	4.47µM*	4.47µM*
Brc1ccc(OCc2cn3ccccc3n2)cc1	-3.9%	10µM*	?	-0.9%	-4.3%
COC(=O)C1=C(C)N=C2SC(C#N)=C(N)N2C1c1ccc(OCc2ccccc2)cc1 (stereo not given)	-17.2%	14.6%	5.01µM*	141.7%	-5.5%
COc1ccc(/C=N/NC(=O)c2ccc(N(C)S(=O)(=O)c3ccccc3)cc2)c(OC)c1	-1.0%	10µM*	-20.1%	-9.0%	-4.7%
O=C(Nc1ccccc1Cl)C1CCCN(c2ncnc3c2nc2n3CCCCC2)C1 (stereo not given)	10.6%	27.9%	3.16µM*	-13.7%	-4.3%
O=C(Nc1ccccc1-c1ccccc1)C(c1ccccc1)c1ccccc1	-5.7%	44.1%	0.0%	-2.3%	-5.2%
Cc1ccc(C(C[N+](=O)[O-])n2nc(C)cc2C)cc1 (stereo not given)	-10.6%	-21.9%	-11.1%	3.5%	1.8%
O=C(NCCc1ccccc1Cl)c1sc2ncccc2c1-n1cccc1	·	·	?	-2.0%	·
Cc1cccc(-n2ncc3c(N4CCCCCC4)ncnc32)c1	·	·	-13.8%	1.3%	·
CSc1nn(Cc2cccc(Cl)c2)c(N(C(C)=O)C(C)=O)c1S(=O)(=O)c1ccccc1	-4.1%	·	12.6µM*	-13.2%	·
Cc1cccc(NC2=NC(=S)N(c3ccc(C(=O)O)cc3)C23CCCCC3)c1	9.0%	1.3%	-11.4%	5.1%	-4.7%
CC1=CC(C)(C)NC(=S)N1C(C)c1ccccc1 (stereo not given)	6.7%	2.24µM*	?	10µM*	3.98µM*
CCc1ccc(OCC(=O)N/N=C(\C)c2ccc(O)cc2O)cc1	-1.0%	12.6µM*	?	-22.5%	?
